Where “and” joins values, the source holds several entries; their conditions need not be identical. Equal entries are not always repeated. Hit rate of the full screen: of about 5,500 compounds, about 2,000 (36%) were called active. Inconclusive results (about 18%) are left out. The list shows a part of the results. A number with no mark means an inactive call. Rule as the data show it: active = normalized growth mostly below about 0.91 (no sharp cut-off); inconclusive = no clear call, values can overlap the other calls; inactive = mostly above about 0.92.
Assay: chemical genetic growth profiling, strain panel (AID 1159580);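 also: tested at 20 µM; growth read once vehicle control cultures reached saturation at 30 °C; 1 = growth at the plate median or of vehicle wells; lower values mean less growth of the strain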
Conditions: S. cerevisiae deletion strains, growth OD

SMILES: ClC1C(Cl)C(Cl)C(Cl)C(Cl)C1Cl (stereo unspecified)
- normalized growth (locus YAL013W, strain DEP1, active compounds read low): 0.981
- normalized growth (locus YAL021C, strain ccr4, active compounds read low): 0.997
- normalized growth (locus YAL026C, strain drs2, active compounds read low): 0.988
- normalized growth (locus YAL030W, strain snc1, active compounds read low): 0.98
- normalized growth (locus YBL061C, strain skt5, active compounds read low): 0.965
- normalized growth (locus YBR009C, strain hhf1, active compounds read low): 0.831 (active)
- normalized growth (locus YBR021W, strain FUR4, active compounds read low): 0.985
- normalized growth (locus YBR023C, strain chs3, active compounds read low): 0.965
- normalized growth (locus YBR171W, strain sec66, active compounds read low): 0.956
- normalized growth (locus YBR229C, strain ROT2, active compounds read low): 0.962
- normalized growth (locus YBR231C, strain swc5, active compounds read low): 0.913
- normalized growth (locus YBR279W, strain paf1, active compounds read low): 0.971
- normalized growth (locus YCL011C, strain gbp2, active compounds read low): 0.931
- normalized growth (locus YCL016C, strain dcc1, active compounds read low): 0.898 (active)
- normalized growth (locus YCL029C, strain bik1, active compounds read low): 0.906 (active)
- normalized growth (locus YCL061C, strain MRC1, active compounds read low): 0.894 (active)
- normalized growth (locus YCL069W, strain vba3, active compounds read low): 0.986
- normalized growth (locus YCR088W, strain abp1, active compounds read low): 0.965
- normalized growth (locus YDL005C, strain med2, active compounds read low): 1.01
- normalized growth (locus YDL035C, strain GPR1, active compounds read low): 0.976
- normalized growth (locus YDL040C, strain nat1, active compounds read low): 0.986
- normalized growth (locus YDL074C, strain BRE1, active compounds read low): 0.939
- normalized growth (locus YDL101C, strain DUN1, active compounds read low): 0.964
- normalized growth (locus YDL134C, strain PPH21, active compounds read low): 0.963
- normalized growth (locus YDL185W, strain tfp1, active compounds read low): 0.926
- normalized growth (locus YDL192W, strain arf1, active compounds read low): 0.942
- normalized growth (locus YDR001C, strain nth1, active compounds read low): 0.964
- normalized growth (locus YDR069C, strain doa4, active compounds read low): 0.989
- normalized growth (locus YDR101C, strain arx1, active compounds read low): 0.956
- normalized growth (locus YDR137W, strain rgp1, active compounds read low): 0.606 (active)
- normalized growth (locus YDR150W, strain NUM1, active compounds read low): 0.942
- normalized growth (locus YDR159W, strain sac3, active compounds read low): 0.703 (active)
- normalized growth (locus YDR162C, strain NBP2, active compounds read low): 0.969
- normalized growth (locus YDR195W, strain ref2): 1.07
- normalized growth (locus YDR297W, strain sur2, active compounds read low): 0.97
- normalized growth (locus YDR318W, strain mcm21, active compounds read low): 0.926
- normalized growth (locus YDR334W, strain swr1, active compounds read low): 0.976
- normalized growth (locus YDR335W, strain msn5, active compounds read low): 1
- normalized growth (locus YDR388W, active compounds read low): 0.935
- normalized growth (locus YDR392W, strain spt3, active compounds read low): 0.295 (active)
- normalized growth (locus YDR502C, strain sam2, active compounds read low): 0.937
- normalized growth (locus YEL003W, strain gim4, active compounds read low): 0.982
- normalized growth (locus YEL037C, strain rad23, active compounds read low): 0.973
- normalized growth (locus YEL061C, strain CIN8 (second series), active compounds read low): 0.99
- normalized growth (locus YEL061C, strain CIN8, active compounds read low): 0.953
- normalized growth (locus YER015W, strain faa2, active compounds read low): 0.982
- normalized growth (locus YER016W, strain bim1, active compounds read low): 0.98
- normalized growth (locus YER110C, active compounds read low): 0.935
- normalized growth (locus YER111C, strain swi4, active compounds read low): 0.933
- normalized growth (locus YER155C, strain BEM2 (second series), active compounds read low): 0.306 (active)
- normalized growth (locus YER155C, strain BEM2, active compounds read low): 0.959
- normalized growth (locus YER167W, strain BCK2, active compounds read low): 0.84 (active)
- normalized growth (locus YFR010W, strain ubp6, active compounds read low): 0.983
- normalized growth (locus YGL078C, strain dbp3, active compounds read low): 0.933
- normalized growth (locus YGL086W, strain mad1, active compounds read low): 0.933
- normalized growth (locus YGL167C, strain pmr1, active compounds read low): 0.974
- normalized growth (locus YGL173C, strain kem1, active compounds read low): 0.96
- normalized growth (locus YGL227W, strain vid30, active compounds read low): 0.954
- normalized growth (locus YGL240W, strain doc1, active compounds read low): 0.774 (active)
- normalized growth (locus YGL248W, strain PDE1, active compounds read low): 0.954
- normalized growth (locus YGL253W, strain hxk2, active compounds read low): 0.976
- normalized growth (locus YGR078C, strain PAC10, active compounds read low): 0.954
- normalized growth (locus YGR135W, strain pre9, active compounds read low): 0.947
- normalized growth (locus YGR229C, strain SMI1, active compounds read low): 0.954
- normalized growth (locus YGR252W, strain gcn5, active compounds read low): 1.12
- normalized growth (locus YHR013C, strain ard1, active compounds read low): 0.866
- normalized growth (locus YHR027C, strain rpn1, active compounds read low): 0.988
- normalized growth (locus YHR030C, strain SLT2, active compounds read low): 0.945 and 0.982
- normalized growth (locus YHR079C, strain IRE1 (second series), active compounds read low): 0.927
- normalized growth (locus YHR079C, strain IRE1, active compounds read low): 0.985
- normalized growth (locus YHR094C, strain hxt1, active compounds read low): 0.923 (active)
- normalized growth (locus YHR129C, strain ARP1, active compounds read low): 0.958
- normalized growth (locus YHR142W, strain chs7, active compounds read low): 0.805 (active)
- normalized growth (locus YHR200W, strain rpn10, active compounds read low): 0.922
- normalized growth (locus YIL066C, strain RNR3, active compounds read low): 0.955
- normalized growth (locus YIL073C, strain SPO22, active compounds read low): 0.906
- normalized growth (locus YIL125W, strain kgd1, active compounds read low): 0.906 (active)
- normalized growth (locus YIR030C, strain dcg1, active compounds read low): 0.945
- normalized growth (locus YJL092W, strain hpr5, active compounds read low): 0.95
- normalized growth (locus YJL095W, strain BCK1 (second series), active compounds read low): 0.931
- normalized growth (locus YJL095W, strain BCK1, active compounds read low): 0.871 and 0.984
- normalized growth (locus YJL115W, strain asf1, active compounds read low): 1.01
- normalized growth (locus YJL129C, strain trk1, active compounds read low): 0.783 (active)
- normalized growth (locus YJL134W, strain LCB3, active compounds read low): 0.955
- normalized growth (locus YJL154C, strain vps35, active compounds read low): 0.982
- normalized growth (locus YJL164C, strain tpk1, active compounds read low): 0.925
- normalized growth (locus YJL166W, strain qcr8, active compounds read low): 0.728 (active)
- normalized growth (locus YJL168C, strain set2, active compounds read low): 0.943
- normalized growth (locus YJL187C, strain SWE1 (second series), active compounds read low): 0.959
- normalized growth (locus YJR043C, strain POL32, active compounds read low): 0.965
- normalized growth (locus YJR066W, strain TOR1, active compounds read low): 0.939

Reference: PubChem BioAssay AID1159580 (chemical genetic matrix, 2015)
